Source: PubChem
This is a sample that favours compounds with a hit; in the whole collection about 19% have one here.
HT1080-NT tox = kills 2HG-producing HT-1080-NT fibrosarcoma cells. HT-1080-NT fibrosarcoma viability, CellTiter-Glo ATP luminescence, 48 h. Potency, µM (series often up to 46.1 µM), without a hit: at the top dose activity, negative = less viability, most hits filed as cytotoxic. actives 1.6% (n = 360,000);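 further: NT is the 2HG producing partner of a matched IDH1 knockdown line; potency means the concentration at half of the fitted maximal effect; 0% = DMSO-treated cells and -100% = media-only wells without cells; nearly all actives have a fitted effect of over 55% in size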
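Viability of the 2HG-overproducing fibrosarcoma line after 48 hours of compound exposure at 37 degrees C was determined by luminescence with CellTiter-Glo, and concentration-effect curves were then fitted and categorized.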
TDP1 cell CPT = DT40-hTDP1 cell growth loss with CPT | actives 12% (n = 420,000) | chicken DT40 Tdp1-/-;hTDP1 cells + 20 nM CPT, ATP luminescence, 48 h | Potency, µM (highest dose often 46.2 µM), for the others: at the highest dose activity change, negative = growth inhibition, hits mostly inhibitors; further: potency means the concentration at half of the fitted maximal effect; nearly all actives have a fitted effect of over 55% in size
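Chicken DT40 Tdp1-/- cells complemented with human TDP1, 400 cells/well, exposed to compounds plus 20 nM camptothecin for at least 48 h at 37 C; viability read as ATP content by CellTiter-Glo luminescence.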
uPA generation = cell surface uPA generation inhibition. cell surface uPA generation assay, qHTS. Potency, µM (top dose mostly 38.3 µM), for the others: at the highest dose activity change, negative = inhibition, most hits filed as inhibitors. actives 0.31% (n = 330,000); active means well fitted inhibition curve with a large enough effect; inconclusive means small, poorly fitted or top-dose-only effect; inactive means no such curve, though single readings can be large or run the other way; tested in mouse RAW 264.7 cells; further: potency means the concentration at half of the fitted maximal effect; nearly all actives have a fitted effect of over 55% in size
HT1080 IDH1KD tx = HT-1080 IDH1 knockdown cell toxicity (counter line) | AID 686971 | actives 2% (n = 360,000) | Potency, µM (titrated, usually from 46.1 µM), for the others: at the top dose activity, negative = toxicity, most hits filed as cytotoxic | HT-1080 IDH1 knockdown viability, ATP luminescence, 48 h;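 further: potency means the concentration at half of the fitted maximal effect; 0% = DMSO wells and -100% = cell-free medium wells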
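% activity derives from luminescence (CellTiter-Glo), normalised to DMSO and no-cell wells. HT-1080-IDH1KD cells, 750/well, had 48 h compound exposure at 37 °C.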
DT40 TDP1 no CPT = qHTS for Inhibitors of human tyrosyl-DNA phosphodiesterase 1 (TDP1): qHTS in cells in absence of CPT. AID 686978, 2013. actives 15% (n = 420,000). Potency, µM (series often up to 46.2 µM), inactives show top-dose activity change, negative = growth inhibition, most hits filed as inhibitors. DT40 Tdp1-/- hTDP1 cells, no CPT, ATP luminescence, 48 h; further: potency means the concentration at half of the fitted maximal effect; nearly all actives have a fitted effect of over 55% in size
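Growth kinetics read by CellTiter-Glo luminescence after ≥48 hr at 37 °C. Cells: DT40 Tdp1-/- stably carrying human TDP1, 400 per well, compound exposure in the absence of CPT (DMSO vehicle).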
IL1B secr inh = inflammasome signaling inhibition, IL-1 beta readout. THP-1 LPS/ATP IL-1B secretion, AlphaLISA, 16 h; stronger effect = lower value. activity change, % at 57.5 µM. actives 4.7% (n = 360,000). AID 743279; in the data active means activity change below about -50%; inconclusive means mostly about -30% to -49%
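THP-1 cells pretreated 1 hr with compounds (up to 57.5 uM final), then stimulated with LPS (250 ng/mL final) plus ATP (1.25 mM final); secreted IL-1B measured by AlphaLISA after 16 hr, decreased signal indicating inhibition.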
An asterisk follows results filed as active. Unless noted, the call rests on the fitted dose curve; in most records, active means well fitted curve in the direction sought with a large enough effect; inconclusive means small, poorly fitted or top-dose-only effect, or another doubt; inactive means no such curve, though single readings can be large; an effect the other way counts as inactive or inconclusive. Unless noted, on the % scale 0 is the no-effect control and ±100 the full control effect.

Results for O=C(Nc1cccc(F)c1)C1CCCN1S(=O)(=O)c1cccc2cccnc12 (configuration not stated) ?
HT1080-NT tox: -10%; TDP1 cell CPT: 18µM*; uPA generation: 11%; HT1080 IDH1KD tx: 0%; DT40 TDP1 no CPT: inconclusive; IL1B secr inh: 15

Results for Cn1ccs/c1=N\C(=O)Nc1cccc(C(F)(F)F)c1 ?
HT1080-NT tox: -10%; TDP1 cell CPT: -5%; uPA generation: 0%; HT1080 IDH1KD tx: -5%; DT40 TDP1 no CPT: 13%; IL1B secr inh: inconclusive

Results for Nn1c(SCC(=O)Nc2ccc(OC(F)F)cc2)nnc(Cc2ccccc2)c1=O ?
HT1080-NT tox: -13%; TDP1 cell CPT: 7%; uPA generation: -4%; HT1080 IDH1KD tx: -18%; DT40 TDP1 no CPT: inconclusive; IL1B secr inh: inconclusive

What do the screens show for `O=C(c1cccc(S(=O)(=O)N2CCOCC2)c1)N1CCN(C/C=C/c2ccccc2)CC1`?
HT1080-NT tox: 0%; TDP1 cell CPT: inconclusive; uPA generation: -6%; HT1080 IDH1KD tx: 0%; DT40 TDP1 no CPT: inconclusive; IL1B secr inh: 7

How did O=C(NCc1ccccc1F)c1ccncc1 do in these assays?
HT1080-NT tox: 0%; TDP1 cell CPT: 19%; uPA generation: 2%; HT1080 IDH1KD tx: 0%; DT40 TDP1 no CPT: -2%; IL1B secr inh: 18

Results for CCn1c2ccccc2c2cc(NC(=O)CC(C)=O)ccc21 ?
HT1080-NT tox: 6%; TDP1 cell CPT: -2%; uPA generation: 6%; HT1080 IDH1KD tx: -4%; DT40 TDP1 no CPT: -1%; IL1B secr inh: 0

How did C(=C\c1ccccc1)/CN1CCN(C(c2cccc3ccccc23)c2nnnn2-c2ccc3c(c2)OCCO3)CC1 (configuration not stated) do in these assays?
HT1080-NT tox: -24%; TDP1 cell CPT: 13µM*; HT1080 IDH1KD tx: -25%; DT40 TDP1 no CPT: 8.2µM*; IL1B secr inh: -26

How did COCc1cc(O)c(O)c(O)c1-c1c(COC)cc(O)c(O)c1O do in these assays?
TDP1 cell CPT: 5µM*; DT40 TDP1 no CPT: 4.5µM*

How did Cc1cc(NC(=O)CCC(=O)N(CCC(C)C)C(C(=O)NC2CCCC2)c2ccccc2C)no1 (configuration not stated) do in these assays?
HT1080-NT tox: 5%; TDP1 cell CPT: inconclusive; uPA generation: -3%; HT1080 IDH1KD tx: 5%; DT40 TDP1 no CPT: inconclusive; IL1B secr inh: -3

How did Cc1ccc(S(=O)(=O)N2CCN(c3nc(-n4c(=O)[nH]c5ccccc54)nc4ccccc34)CC2)cc1 do in these assays?
HT1080-NT tox: -8%; TDP1 cell CPT: 11µM*; HT1080 IDH1KD tx: -6%; DT40 TDP1 no CPT: 13µM*

What do the screens show for `Cc1cccc(NC(=O)c2oc3c(c2C)C(=O)CC(C)(C)C3)n1`?
HT1080-NT tox: -5%; TDP1 cell CPT: 12µM*; HT1080 IDH1KD tx: -18%; DT40 TDP1 no CPT: 5.2µM*; IL1B secr inh: -9

Results for Cc1ccc(S(=O)(=O)/N=C(\N)Nc2nc(C)c3ccc(C)cc3n2)cc1 ?
HT1080-NT tox: 8%; TDP1 cell CPT: 21µM*; uPA generation: inconclusive; HT1080 IDH1KD tx: -10%; DT40 TDP1 no CPT: inconclusive; IL1B secr inh: -21

Results for COc1ccc(NC(=O)Cn2cnc3c(nc4n3CCCCC4)c2=O)cc1Cl ?
TDP1 cell CPT: -18%; DT40 TDP1 no CPT: -17%

How did CCCCSCCCNC(=O)CCCN1C(=O)c2ccccc2Sc2ncccc21 do in these assays?
HT1080-NT tox: -5%; TDP1 cell CPT: inconclusive; uPA generation: 1%; HT1080 IDH1KD tx: -5%; DT40 TDP1 no CPT: 16µM*; IL1B secr inh: -23

How did NCCCC[C@@H](C(=O)NCCCCCCCCCCC(=O)N1CCNCC1)n1cc(CCO)nn1 do in these assays?
HT1080-NT tox: 5%; TDP1 cell CPT: 7%; uPA generation: 8%; HT1080 IDH1KD tx: 1%; DT40 TDP1 no CPT: -14%; IL1B secr inh: 2

How did Cc1ccc(CN2C(=O)CC(c3ccc(Cl)cc3)c3c(C)nn(-c4nc(C)cc(C)n4)c32)cc1 (configuration not stated) do in these assays?
TDP1 cell CPT: inconclusive; DT40 TDP1 no CPT: 21µM*

Results for C#CC(CO)N(CCN(Cc1ccccc1)C(C#C)CO)Cc1ccccc1 (configuration not stated) ?
HT1080-NT tox: -4%; TDP1 cell CPT: inconclusive; uPA generation: 6%; HT1080 IDH1KD tx: 0%; DT40 TDP1 no CPT: inconclusive; IL1B secr inh: -62*

What do the screens show for `Cc1ccc(CN(C(=O)COc2ccc(C(C)C)cc2)C2CCS(=O)(=O)C2)o1` (configuration not stated)?
TDP1 cell CPT: 15µM*; DT40 TDP1 no CPT: 18µM*

Results for Clc1ccccc1CSc1nc2ccncc2[nH]1 ?
HT1080-NT tox: -22%; TDP1 cell CPT: inconclusive; uPA generation: 4µM*; HT1080 IDH1KD tx: -17%; DT40 TDP1 no CPT: 23µM*; IL1B secr inh: 8

How did CCOc1ccccc1NC(=S)/C(=C(\[O-])c1ccc2c(c1)OCCO2)[n+]1ccc(CC)cc1 do in these assays?
HT1080-NT tox: -7%; TDP1 cell CPT: 21µM*; uPA generation: 7%; HT1080 IDH1KD tx: -1%; IL1B secr inh: -12

What do the screens show for `O=C(O)c1nc(-c2ccccc2)c(C(=O)NC2CC2)[nH]1`?
HT1080-NT tox: 26%; TDP1 cell CPT: -3%; HT1080 IDH1KD tx: 20%; DT40 TDP1 no CPT: 7%; IL1B secr inh: -14

How did CN(C)S(=O)(=O)c1ccc(-c2csc(N/N=C/c3ccco3)n2)cc1 do in these assays?
HT1080-NT tox: -23%; TDP1 cell CPT: 12µM*; uPA generation: -6%; HT1080 IDH1KD tx: -13%; DT40 TDP1 no CPT: 8.2µM*; IL1B secr inh: -94*

How did COc1cc(/C=C/c2c([N+](=O)[O-])c(=O)n(C)c(=O)n2C)cc(OC)c1OC do in these assays?
HT1080-NT tox: -10%; TDP1 cell CPT: inconclusive; uPA generation: -33%; HT1080 IDH1KD tx: inconclusive; DT40 TDP1 no CPT: inconclusive; IL1B secr inh: -5

Results for CCN(CC)c1ccc(S(=O)(=O)N2CCOCC2)cc1NC(=O)CSc1nncn1C ?
HT1080-NT tox: 2%; TDP1 cell CPT: -27%; uPA generation: 2%; HT1080 IDH1KD tx: 8%; DT40 TDP1 no CPT: -7%; IL1B secr inh: 0
